# Results published in PubChem BioAssay (NCI).
# This is part of a sample that, as a whole, favours compounds with a hit. Of some 83,000 tested, about 20% had one in any assay.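 The test compound was applied at a single concentration to cells in 96-well plates for 48 hours, and percent growth was recorded.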 Activity calls are given as the source filed them. Rule for the calls: active = growth percent below 10; inactive = the rest. *1 amine or outer side, *2 acyl side, *3 side chain or, on linkers, in order; H or OH if unused. Where a SMILES comes first, the peptide text is derived from it. Bridges are numbered along the chain shown (N, C = ends). Roman numbers before positions name the chains, in order. [ ]: non-standard residue; d: D form. ξ: configuration not given here. Actinocin(1to9) = Cc1c2oc3c(C)ccc(C(=O)[*:2])c3nc-2c(C(=O)[*:1])c(N)c1=O; NMeV = CN[CH](C(=O)O)C(C)C; ξD = NC(CC(=O)O)C(=O)O; Sar = CNCC(=O)O
# Tested on: A549/ATCC NSCLC
# Assay: NCI-60 one-dose screen, 48 h (100 = growth as untreated, 0 = no growth, -100 = all killed)
# Settings: 10 µM unless noted
row,SMILES,growth
1,"CCC(C)C1NC(=O)C(NC(=O)c2c3nc4c(C(=O)NC5C(=O)NC(C(C)CC)C(=O)N6CCCC6C(=O)N(C)CC(=O)N(C)C(C(C)C)C(=O)OC5C)ccc(C)c4oc-3c(C)c(=O)c2N)C(C)OC(=O)C(C(C)C)N(C)C(=O)CN(C)C(=O)C2CCCN2C1=O (centres undefined) (I: TIP[Sar][NMeV] / II: TIP[Sar][NMeV]; ester I:1-I:C, II:1-II:C; linker I:N-II:N via Actinocin(1to9); configuration not given here)",-15.2% (active)
2,O=C(c1ccccc1)N(CCCl)C(=O)N(CCCl)C(=O)c1ccccc1,95.7% (inactive)
3,OC(CSc1ccccc1)CN1CCN(c2ccc(Cl)cc2)CC1 (centres undefined),98.4% (inactive)
4,CCCOS(=O)(=O)c1ccccc1,111% (inactive)
5,O=C(c1ccccc1)C(Br)[N+](=O)[O-] (centres undefined),69.6% (inactive)
6,CCCCCCCCC(=O)OCCCC(CCC(CCC1CCCO1)OC(=O)CCCCCCCC)OC(=O)CCCCCCCC (centres undefined),104% (inactive)
7,O=C(CCl)N(c1ccccc1)c1ccccc1,103% (inactive)
8,NC(=S)N/N=C/c1ncccc1O,28% (inactive)
9,COc1c(C)c2c(c(O)c1C/C=C(\C)CCC(=O)O)C(=O)OC2,11.6% (inactive)
10,CC1=CC(=O)C=CC1(C)C(Cl)(Cl)Cl (centres undefined),68.4% (inactive)
11,O=C1c2ccccc2C(=O)c2c(O)c(Cl)cc(O)c21,108% (inactive)
12,Cc1oc2c(C)c3oc(=O)cc(C)c3cc2c1CCl,88.5% (inactive)
13,Oc1c(C(Nc2ccccc2)c2ccccc2)ccc2cccnc12 (centres undefined),37.3% (inactive)
14,O=C(/C=C/C(Cl)(Cl)Cl)Nc1ccc(Cl)cc1,103% (inactive)
15,N#CC(=C1SCS1)[N+](=O)[O-],20.9% (inactive)
16,Cc1cc(N/N=C/c2ccccn2)nc2ccccc12,1.82% (active)
17,CCCCCCN(CCCCCC)CCCNc1nccc2ccccc12,14.3% (inactive)
18,COC(=O)[C@]1(C)CCC[C@]2(C)c3ccc(C(C)C)cc3C(=O)[C@@H](Br)[C@@H]12,90.1% (inactive)
19,CCOC(=O)NC(/C=C/c1ccccc1)NC(=O)OCC,95.7% (inactive)

row,SMILES,growth
1,NCC(=O)NC(CC(=O)O)C(=O)O (centres undefined) (H-Gly-[ξD]-OH),103% (inactive)
2,Nc1nc2ncc(CNc3ccc(C(=O)NC(CCC(=O)NC(CCC(=O)NC(CCC(=O)NC(CCC(=O)NC(CCC(=O)O)C(=O)O)C(=O)O)C(=O)O)C(=O)O)C(=O)O)cc3)nc2c(=O)[nH]1 (centres undefined),104% (inactive)
3,O=C(Cc1nc2cc(Cl)c(Cl)cc2nc1CC(=O)c1ccccc1)c1ccccc1,74.4% (inactive)
4,Cn1c(-c2ccccc2)c(/C=C/C2=[N+](C)c3ccccc3C2(C)C)c2ccccc21,6.27% (active)
5,NC(=Nc1nc(-c2ccccn2)cc2ccccc12)c1ccccn1,-54.2% (active)
6,CC(C)(C)c1ccc(O)c(-c2ccccc2)c1,109% (inactive)
7,CCOC(=O)C1=NN(c2ccccc2)C(=O)/C1=C\N1C(=O)/C(=C/c2cccc(O)c2)SC1=S,79.3% (inactive)
8,CCN(CC)CCNc1ccc([N+](=O)[O-])c2sc3ccccc3c(=O)c12,7.92% (active)
9,NCCCN(CCCN)CCCNCc1c2ccccc2c(CNCCCN(CCCN)CCCN)c2ccccc12,95.2% (inactive)
10,CCOC(=O)/C(=C\c1ccc2ccccc2c1)P(=O)(OCC)OCC,55.8% (inactive)
11,Cc1cc2nc(CC(=O)c3ccncc3)c(=O)[nH]c2cc1C,98.5% (inactive)
12,Oc1c(Cl)cc(Cl)cc1C=NCC1CCC(CN=Cc2cc(Cl)cc(Cl)c2O)CC1 (centres undefined),106% (inactive)
13,CN1CCC(CN2c3ccccc3Sc3ccccc32)C1 (centres undefined),90.7% (inactive)
14,CC1(C)OC2C(COC(c3ccccc3)(c3ccccc3)c3ccccc3)OC(c3c[nH]c4c(N)ncnc34)C2O1 (centres undefined),44.7% (inactive)
15,O=[N+]([O-])c1ccc(Oc2ccccc2Cl)c([N+](=O)[O-])c1,92.7% (inactive)
16,Cc1cc(Br)c2nsnc2c1[N+](=O)[O-],54.4% (inactive)
17,Cc1cccc2c(N)c3ccccc3nc12,-68.6% (active)
18,O=C(/C(Cl)=N/O)c1ccc(-c2ccccc2)cc1,107% (inactive)

# Tested on: 786-0 renal
# Assay: as above
# Settings: 10 µM unless noted
row,SMILES,growth
1,"CCC(C)C1NC(=O)C(NC(=O)c2c3nc4c(C(=O)NC5C(=O)NC(C(C)CC)C(=O)N6CCCC6C(=O)N(C)CC(=O)N(C)C(C(C)C)C(=O)OC5C)ccc(C)c4oc-3c(C)c(=O)c2N)C(C)OC(=O)C(C(C)C)N(C)C(=O)CN(C)C(=O)C2CCCN2C1=O (centres undefined) (I: TIP[Sar][NMeV] / II: TIP[Sar][NMeV]; ester I:1-I:C, II:1-II:C; linker I:N-II:N via Actinocin(1to9); configuration not given here)",-20.8% (active)
2,O=C(c1ccccc1)N(CCCl)C(=O)N(CCCl)C(=O)c1ccccc1,103% (inactive)
3,OC(CSc1ccccc1)CN1CCN(c2ccc(Cl)cc2)CC1 (centres undefined),95.3% (inactive)
4,CCCOS(=O)(=O)c1ccccc1,121% (inactive)
5,O=C(c1ccccc1)C(Br)[N+](=O)[O-] (centres undefined),106% (inactive)
6,CCCCCCCCC(=O)OCCCC(CCC(CCC1CCCO1)OC(=O)CCCCCCCC)OC(=O)CCCCCCCC (centres undefined),97% (inactive)
7,O=C(CCl)N(c1ccccc1)c1ccccc1,108% (inactive)
8,NC(=S)N/N=C/c1ncccc1O,-17.1% (active)
9,COc1c(C)c2c(c(O)c1C/C=C(\C)CCC(=O)O)C(=O)OC2,21.3% (inactive)
10,CC1=CC(=O)C=CC1(C)C(Cl)(Cl)Cl (centres undefined),101% (inactive)
11,O=C1c2ccccc2C(=O)c2c(O)c(Cl)cc(O)c21,99.2% (inactive)
12,Cc1oc2c(C)c3oc(=O)cc(C)c3cc2c1CCl,84.2% (inactive)
13,Oc1c(C(Nc2ccccc2)c2ccccc2)ccc2cccnc12 (centres undefined),39.3% (inactive)
14,O=C(/C=C/C(Cl)(Cl)Cl)Nc1ccc(Cl)cc1,109% (inactive)
15,N#CC(=C1SCS1)[N+](=O)[O-],21.8% (inactive)
16,Cc1cc(N/N=C/c2ccccn2)nc2ccccc12,8.98% (active)
17,CCCCCCN(CCCCCC)CCCNc1nccc2ccccc12,5.89% (active)
18,COC(=O)[C@]1(C)CCC[C@]2(C)c3ccc(C(C)C)cc3C(=O)[C@@H](Br)[C@@H]12,94.8% (inactive)
19,CCOC(=O)NC(/C=C/c1ccccc1)NC(=O)OCC,103% (inactive)

row,SMILES,growth
1,NCC(=O)NC(CC(=O)O)C(=O)O (centres undefined) (H-Gly-[ξD]-OH),100% (inactive)
2,Nc1nc2ncc(CNc3ccc(C(=O)NC(CCC(=O)NC(CCC(=O)NC(CCC(=O)NC(CCC(=O)NC(CCC(=O)O)C(=O)O)C(=O)O)C(=O)O)C(=O)O)C(=O)O)cc3)nc2c(=O)[nH]1 (centres undefined),105% (inactive)
3,O=C(Cc1nc2cc(Cl)c(Cl)cc2nc1CC(=O)c1ccccc1)c1ccccc1,67.6% (inactive)
4,Cn1c(-c2ccccc2)c(/C=C/C2=[N+](C)c3ccccc3C2(C)C)c2ccccc21,24.2% (inactive)
5,NC(=Nc1nc(-c2ccccn2)cc2ccccc12)c1ccccn1,3.78% (active)
6,CC(C)(C)c1ccc(O)c(-c2ccccc2)c1,109% (inactive)
7,CCOC(=O)C1=NN(c2ccccc2)C(=O)/C1=C\N1C(=O)/C(=C/c2cccc(O)c2)SC1=S,98.8% (inactive)
8,CCN(CC)CCNc1ccc([N+](=O)[O-])c2sc3ccccc3c(=O)c12,37.2% (inactive)
9,NCCCN(CCCN)CCCNCc1c2ccccc2c(CNCCCN(CCCN)CCCN)c2ccccc12,99.1% (inactive)
10,CCOC(=O)/C(=C\c1ccc2ccccc2c1)P(=O)(OCC)OCC,11.6% (inactive)
11,Cc1cc2nc(CC(=O)c3ccncc3)c(=O)[nH]c2cc1C,87.7% (inactive)
12,Oc1c(Cl)cc(Cl)cc1C=NCC1CCC(CN=Cc2cc(Cl)cc(Cl)c2O)CC1 (centres undefined),96.7% (inactive)
13,CN1CCC(CN2c3ccccc3Sc3ccccc32)C1 (centres undefined),69% (inactive)
14,CC1(C)OC2C(COC(c3ccccc3)(c3ccccc3)c3ccccc3)OC(c3c[nH]c4c(N)ncnc34)C2O1 (centres undefined),62.8% (inactive)
15,O=[N+]([O-])c1ccc(Oc2ccccc2Cl)c([N+](=O)[O-])c1,83.7% (inactive)
16,Cc1cc(Br)c2nsnc2c1[N+](=O)[O-],17.8% (inactive)
17,Cc1cccc2c(N)c3ccccc3nc12,-9.45% (active)
18,O=C(/C(Cl)=N/O)c1ccc(-c2ccccc2)cc1,-80.7% (active)
